This note sets out measurements from PMC7819943, “Rice protein-binding microarrays: a tool to detect cis-acting elements near promoter regions in rice”.

Whole data set: some 68,000 sequences, median “fluorescence intensity (a.u.)” near 9,100, cut for the highest 2% near 16,000. Only a selection was taken, and the highest values are over-represented in it overall.

Sequence of OsWRKY34 (Q0JBA9 entry or part of it): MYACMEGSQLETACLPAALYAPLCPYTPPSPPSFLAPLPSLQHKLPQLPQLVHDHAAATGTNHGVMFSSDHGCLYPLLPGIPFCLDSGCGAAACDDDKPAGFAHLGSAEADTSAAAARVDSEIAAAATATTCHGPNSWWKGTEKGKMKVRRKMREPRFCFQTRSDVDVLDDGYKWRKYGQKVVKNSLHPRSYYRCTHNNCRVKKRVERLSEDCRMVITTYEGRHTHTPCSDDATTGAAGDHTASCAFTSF

The experiment has as its target OsWRKY34 (Oryza sativa, UniProt Q0JBA9 1-250). Put plainly: protein-binding microarray (RPBM); PBS, 2% BSA, 51.3 ng/ul salmon testes DNA, 50 uM zinc acetate, 200 nM TF, 25 C, 1 h; high values mean tight binding. Particulars: protein: recombinant; tags: N-terminal polyhistidine and DsRed monomer fusion (pET32a); label: CyDye5-dUTP incorporated in the synthesized complementary strand; 3' TTTTT single-stranded linker to array surface; dsDNA, one strand shown. The essentials:
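The binding signal is fluorescence intensity per feature, in arbitrary units, read on an Axon 4000B scanner. Polyhistidine- and DsRed-tagged transcription factors (N-terminal fusions) from E. coli BL21-CodonPlus were purified on Ni–NTA and applied at 200 nM for 1 h at 25 °C to a double-stranded, BSA-blocked custom Agilent array in buffer with 50 µM zinc acetate.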
As for “TTTGTTTGGTAAAATTTTTGGTGGGGATTGGAGTTGGAAACGGAGTCACCTAGTGCAG”, the binding signal was 9440 fluorescence intensity (a.u.). The same measure for “TCCTTAGCTTCCTTCTGTCGACTTGTCTATTCTTTTTTTCCGGAGTCACCTAGTGCAG”: 17700 fluorescence intensity (a.u.); for “GGGTTGGTGGGCCTGATGGGCTTGGTTTTAGGGTTTCGTGCGGAGTCACCTAGTGCAG”: 9510 fluorescence intensity (a.u.); for “GATCTGACCGGATTTTGCGGTGGGGTTTTCTTTTTTGGGTCGGAGTCACCTAGTGCAG”: 12200 fluorescence intensity (a.u.).

As for “ATAAAACAAATGATCAAACGTTGAATAAAAAGTCAACGGCCGGAGTCACCTAGTGCAG”, the binding signal is 11100 fluorescence intensity (a.u.). With “TAATGGAAGTGGTTTACGTCGCTTCTGTCAATAAACACACCGGAGTCACCTAGTGCAG”, the binding signal was 48400 fluorescence intensity (a.u.).

“GGCCAATAAGTTCCAGTTCTCTTCTTAAGGCCCATTAGACCGGAGTCACCTAGTGCAG”: the binding signal is 61800 fluorescence intensity (a.u.). To “GCGGGTGGGTCTAGAGATTTTTTTTATTTGTTAATTGGATCGGAGTCACCTAGTGCAG” belongs 10400 fluorescence intensity (a.u.); to “TGTGTGTATGCGTTTATAGGAGTAACTGTGTGTGCGTTTACGGAGTCACCTAGTGCAG”, 8150 fluorescence intensity (a.u.). To “CCTGTTTTTTGTTTTTGGTGGTGGTTCCGTCTCGGTTAATCGGAGTCACCTAGTGCAG” belongs 9840 fluorescence intensity (a.u.); to “TCAGCTATCATAGTCTTCTAGAATGCTCTTCTTGTCAGATCGGAGTCACCTAGTGCAG”, 8220 fluorescence intensity (a.u.); to “TTAGTTGTTACCTTTGTCTCCTTCGTTGATCCATTGAAAGCGGAGTCACCTAGTGCAG”, 10500 fluorescence intensity (a.u.). Turning to “GGGTGGTCCTGCTTCTACCTTGTATACAAAACATTTCTTCCGGAGTCACCTAGTGCAG”, the binding signal is 17000 fluorescence intensity (a.u.). Regarding “GTAGTTTTGTGAAATTTACTTTTTTTTTTTTTTTTGATAACGGAGTCACCTAGTGCAG”, the binding signal is 9770 fluorescence intensity (a.u.).

As to “GTGGAGTTGCTTTCTCCTCCTCCTTGTTTGGGTTGGGTGCCGGAGTCACCTAGTGCAG”, the binding signal is 11900 fluorescence intensity (a.u.). “TATATAACACAAAATAAGATCAACGTTGACCCGGGTTGACCGGAGTCACCTAGTGCAG”: the binding signal is 10200 fluorescence intensity (a.u.). “GTATTTTCGATTGTTTACACTATAATTAGACTGTTTTATACGGAGTCACCTAGTGCAG”: the binding signal is 8600 fluorescence intensity (a.u.). To “CCCCACCGCCCACCGCCCACCGCCCACCCACCTCCGCACCCGGAGTCACCTAGTGCAG” belongs 11600 fluorescence intensity (a.u.).

Turning to “TTTGTTTTTTAATAGATGACGCTGTTGACTTTTTCTCACGCGGAGTCACCTAGTGCAG”, the binding signal was 14200 fluorescence intensity (a.u.).

Turning to “ATGGTGGGCTTGTATTGTCCTGCAGTCCTGCTTGTTTTACCGGAGTCACCTAGTGCAG”, the binding signal is 10700 fluorescence intensity (a.u.). Turning to “TTTGGTTCACGCGGCGCGGGCGGGGAGTGGGAGGGGCATGCGGAGTCACCTAGTGCAG”, the binding signal was 24100 fluorescence intensity (a.u.). In the case of “CCACTCACCACGCGCGCTGCCCGCTTGCCTCCTCTGCCCACGGAGTCACCTAGTGCAG”, the binding signal was 10200 fluorescence intensity (a.u.). Turning to “TCACCGGGCGGTCACCGGAGGCGGAGGCGGAGGGAGGGGCCGGAGTCACCTAGTGCAG”, the binding signal was 10200 fluorescence intensity (a.u.).

As to “TGTTCTGCCGGGGTTGTTGCTTACTGATGCAAAACTCTTTCGGAGTCACCTAGTGCAG”, the binding signal is 9240 fluorescence intensity (a.u.). For “CATCCTCCTTCCGGAACCTTCTAGAAGGTTCTCCTCGTACCGGAGTCACCTAGTGCAG”, the binding signal is 8530 fluorescence intensity (a.u.). As to “AAGGTCGTTGACTTTTTATTCGTCCTCGTCTAATTTCTCCCGGAGTCACCTAGTGCAG”, the binding signal was 33600 fluorescence intensity (a.u.). Turning to “GGAGGGGCGGTGGCCGCCGGCGGCCCGCGCGGCGGGAGCGCGGAGTCACCTAGTGCAG”, the binding signal was 9240 fluorescence intensity (a.u.). For the sequence “GGAGGAGGCTGGTAGGGGAGGCGGGAGTCCGGCGGCGAGGCGGAGTCACCTAGTGCAG”, the binding signal was 8640 fluorescence intensity (a.u.). The same measure for “AGTAAAGTCCATCACCGGTCCCTAAACTTGTACCGCTATGCGGAGTCACCTAGTGCAG”: 8810 fluorescence intensity (a.u.).

As for “TTTTTAGTACATGTTTGACCGTTCGTCTTATTCAAAAAATCGGAGTCACCTAGTGCAG”, the binding signal is 10700 fluorescence intensity (a.u.).

Take “GGATGGGCATGGAGGAGGTGCAGTGAGTGGAGCTGGAGGACGGAGTCACCTAGTGCAG”: the binding signal is 8730 fluorescence intensity (a.u.).

In the case of “CGGTGGACTGGTGGTTTTTGCGGGGTTGCAGAATTTGGTGCGGAGTCACCTAGTGCAG”, the binding signal is 9390 fluorescence intensity (a.u.).

Turning to “AGCACCGGTGGCAGCGGCGGACCGTGGAGGGAGGGAGGGGCGGAGTCACCTAGTGCAG”, the binding signal is 9770 fluorescence intensity (a.u.).

Take “GCGGAGGAAAGGTGGGGTGGTAAAAAACGGAAAAACCGGACGGAGTCACCTAGTGCAG”: the binding signal was 8960 fluorescence intensity (a.u.). On to “TTAAAAAAAAGTCAACGATGATAAATATTTAGAGAGTGAGCGGAGTCACCTAGTGCAG”, for which the binding signal is 13100 fluorescence intensity (a.u.). To “AACTTTTTGATATACGCTCGATCATTCATCTTATTGAATACGGAGTCACCTAGTGCAG” belongs 8030 fluorescence intensity (a.u.). On to “TGCCAGCACAAATCTCGAAGCACATCCAATGATCCAAGACCGGAGTCACCTAGTGCAG”, for which the binding signal was 9540 fluorescence intensity (a.u.). As for “ACATATTGGTTGACTTTTTGCCGGGTCCACCGATTGGCACCGGAGTCACCTAGTGCAG”, the binding signal was 17700 fluorescence intensity (a.u.). “CTTTGTGCTGGACCGACGACGTCGTTCGCTCTTTTATCCTCGGAGTCACCTAGTGCAG”: the binding signal was 9040 fluorescence intensity (a.u.). Turning to “TGTGTACTATTTTTTCTACCGTTGGATACAAATATGAGGGCGGAGTCACCTAGTGCAG”, the binding signal is 8510 fluorescence intensity (a.u.). As to “AACAGGAGGAGGAGGAGGAGGAGGAGGAGGAGAGGTGGGGCGGAGTCACCTAGTGCAG”, the binding signal was 9280 fluorescence intensity (a.u.). To “ACTCTCTCCGTTTCGAAATGTTTGACGCTGTTGACTTTTTCGGAGTCACCTAGTGCAG” belongs 17500 fluorescence intensity (a.u.); to “TTTGTCGTTGCTTCCCTTCTTGGAGACCTTGCCTTGAAGACGGAGTCACCTAGTGCAG”, 8090 fluorescence intensity (a.u.); to “ATAGATGACGCCGTTGATTTTTTCTCACATGTTTGACCGTCGGAGTCACCTAGTGCAG”, 15600 fluorescence intensity (a.u.).
